In PubChem BioAssay AID1159580 (chemical genetic matrix, 2015):
Where “and” joins values, the source holds several entries; their conditions need not be identical. Identical values can stand only once. Screen size: about 5,500 compounds; about 2,000 (36%) were called active. Roughly 18% stayed inconclusive and do not appear here. Cut-off read from the data, not from the text of the source: active = normalized growth mostly below about 0.91 (no sharp cut-off); inconclusive = no clear call, values can overlap the other calls; inactive = mostly above about 0.92. This is one part of the list.

Experiment: chemical genetic growth profiling, strain panel (AID 1159580);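 note: tested at 20 µM; growth read once vehicle control cultures reached saturation at 30 °C; 1 = growth at the plate median or of vehicle wells; lower values mean less growth of the strain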
Details: S. cerevisiae deletion strains, growth OD

Measured: normalized growth

COC1=CC(=O)C=C(OC)C1=O
active: locus YDR159W, strain sac3, hits give low values 0.794 | locus YDR195W, strain ref2 1.18 [resistant]
inactive: locus YAL021C, strain ccr4, hits give low values 1.03 | locus YAL026C, strain drs2, hits give low values 0.978 | locus YAL030W, strain snc1, hits give low values 0.991 | locus YBL061C, strain skt5, hits give low values 0.998 | locus YBR009C, strain hhf1, hits give low values 0.98 | locus YBR021W, strain FUR4, hits give low values 1.12 | locus YBR023C, strain chs3, hits give low values 0.998 | locus YBR171W, strain sec66, hits give low values 1.01 | locus YBR229C, strain ROT2, hits give low values 0.956 | locus YBR231C, strain swc5, hits give low values 0.982 | locus YBR279W, strain paf1, hits give low values 0.992 | locus YCL011C, strain gbp2, hits give low values 1.01 | locus YCL016C, strain dcc1, hits give low values 0.997 | locus YCL029C, strain bik1, hits give low values 0.97 | locus YCL061C, strain MRC1, hits give low values 1.01 | locus YCL069W, strain vba3, hits give low values 1 | locus YCR088W, strain abp1, hits give low values 1 | locus YDL005C, strain med2, hits give low values 1.02 | locus YDL035C, strain GPR1, hits give low values 1.01 | locus YDL040C, strain nat1, hits give low values 0.992 | locus YDL074C, strain BRE1, hits give low values 1.05 | locus YDL101C, strain DUN1, hits give low values 0.975 | locus YDL134C, strain PPH21, hits give low values 0.979 | locus YDL185W, strain tfp1, hits give low values 0.964 | locus YDL192W, strain arf1, hits give low values 0.995 | locus YDR001C, strain nth1, hits give low values 1 | locus YDR069C, strain doa4, hits give low values 1 | locus YDR101C, strain arx1, hits give low values 0.984 | locus YDR137W, strain rgp1, hits give low values 0.88 | locus YDR162C, strain NBP2, hits give low values 0.982 | locus YDR297W, strain sur2, hits give low values 0.978 | locus YDR318W, strain mcm21, hits give low values 0.998 | locus YDR334W, strain swr1, hits give low values 1.01 | locus YDR335W, strain msn5, hits give low values 1.01 | locus YDR388W, hits give low values 0.983 | locus YDR392W, strain spt3, hits give low values 0.879 | locus YDR502C, strain sam2, hits give low values 0.988 | locus YEL003W, strain gim4, hits give low values 0.992 | locus YEL037C, strain rad23, hits give low values 1.01 | locus YEL061C, strain CIN8 (second series), hits give low values 1 | locus YEL061C, strain CIN8, hits give low values 0.988 | locus YER015W, strain faa2, hits give low values 0.997 | locus YER016W, strain bim1, hits give low values 0.97 | locus YER110C, hits give low values 0.97 | locus YER111C, strain swi4, hits give low values 1.01 | locus YER155C, strain BEM2 (second series), hits give low values 1.02 | locus YER155C, strain BEM2, hits give low values 1 | locus YER167W, strain BCK2, hits give low values 1 | locus YFR010W, strain ubp6, hits give low values 1 | locus YGL078C, strain dbp3, hits give low values 0.99 | locus YGL086W, strain mad1, hits give low values 0.983 | locus YGL167C, strain pmr1, hits give low values 0.987 | locus YGL173C, strain kem1, hits give low values 1.01 | locus YGL227W, strain vid30, hits give low values 0.998 | locus YGL240W, strain doc1, hits give low values 0.914 | locus YGL248W, strain PDE1, hits give low values 0.996 | locus YGL253W, strain hxk2, hits give low values 1.01 | locus YGR135W, strain pre9, hits give low values 1 | locus YGR252W, strain gcn5, hits give low values 1.16 | locus YHR013C, strain ard1, hits give low values 1.04 | locus YHR027C, strain rpn1, hits give low values 0.995 | locus YHR030C, strain SLT2, hits give low values 0.994 and 1.02 | locus YHR079C, strain IRE1 (second series), hits give low values 0.984 | locus YHR079C, strain IRE1, hits give low values 1.01 | locus YHR094C, strain hxt1, hits give low values 0.976 | locus YHR129C, strain ARP1, hits give low values 0.997 | locus YHR142W, strain chs7, hits give low values 1.01 | locus YHR200W, strain rpn10, hits give low values 1.01 | locus YIL066C, strain RNR3, hits give low values 0.988 | locus YIL073C, strain SPO22, hits give low values 0.975 | locus YIL125W, strain kgd1, hits give low values 0.995 | locus YIR030C, strain dcg1, hits give low values 0.989 | locus YJL092W, strain hpr5, hits give low values 1 | locus YJL095W, strain BCK1 (second series), hits give low values 0.996 | locus YJL095W, strain BCK1, hits give low values 0.982 and 1.03 | locus YJL115W, strain asf1, hits give low values 1.01 | locus YJL129C, strain trk1, hits give low values 1.01 | locus YJL134W, strain LCB3, hits give low values 0.99 | locus YJL154C, strain vps35, hits give low values 1.01 | locus YJL164C, strain tpk1, hits give low values 0.999 | locus YJL166W, strain qcr8, hits give low values 0.99 | locus YJL168C, strain set2, hits give low values 0.998 | locus YJL187C, strain SWE1 (second series), hits give low values 0.987 | locus YJR043C, strain POL32, hits give low values 1 | locus YJR066W, strain TOR1, hits give low values 0.941
